PubChem BioAssay (Tox21)
Where “and” joins values, the source holds several entries; their conditions need not be identical. Equal values may be shown once. Inconclusive results are not listed. Calls of active or inactive are those of the source. Unless noted, calls follow the shape of the dose curve; as a rule, active = well fitted curve in the direction sought with a large enough effect in the repeat runs; inconclusive = weak or mixed curves; inactive = no such curve, though single readings can be large; an effect the other way counts as inactive or inconclusive.

Experiments:
[1] = qHTS assay to identify small molecule antagonists of the sonic hedgehog signaling (Shh) pathway (AID 1259369; calls by dose curve; also: nearly all actives have a fitted effect of over 45% in size; also: potency is read from the fitted curve at half-maximal effect)
Summary of the method: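 NIH/3T3 stable Gli1-Luc clone, 2,000 cells/well, 4hr settle; cpd + conditioned medium 24hr; Luc reagent 30min RT; luminescence.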

[2] = molecular target: Estrogen receptor beta (Homo sapiens) (UniProt Q92731); test: qHTS assay to identify small molecule agonists of the estrogen receptor beta (ER-beta) signaling pathway (AID 1259377; active = well fitted activation curve with a large enough effect in the signal ratio in the repeat runs, not every such curve was filed as active; the % refers to the signal ratio)
Chain of Estrogen receptor beta (Homo sapiens) (Q92731 whole entry, looked up): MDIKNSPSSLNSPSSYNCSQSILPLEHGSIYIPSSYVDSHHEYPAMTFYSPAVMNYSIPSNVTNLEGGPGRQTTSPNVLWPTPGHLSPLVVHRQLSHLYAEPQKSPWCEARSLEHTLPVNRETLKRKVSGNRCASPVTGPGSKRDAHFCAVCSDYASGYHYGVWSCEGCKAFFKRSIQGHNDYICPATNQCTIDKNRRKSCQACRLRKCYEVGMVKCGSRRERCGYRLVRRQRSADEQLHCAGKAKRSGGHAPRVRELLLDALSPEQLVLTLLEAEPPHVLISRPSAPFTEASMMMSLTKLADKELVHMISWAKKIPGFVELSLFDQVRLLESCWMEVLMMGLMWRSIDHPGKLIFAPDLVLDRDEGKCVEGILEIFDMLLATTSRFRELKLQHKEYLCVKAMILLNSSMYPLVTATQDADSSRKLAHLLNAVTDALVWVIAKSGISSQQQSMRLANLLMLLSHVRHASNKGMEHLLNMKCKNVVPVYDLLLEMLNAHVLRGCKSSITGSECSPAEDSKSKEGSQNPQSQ
Summary of the method: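 In HEK293T cells bearing a UAS-beta-lactamase reporter under ER-beta control, DMSO-delivered compounds were incubated for 16 hr at 37C. Activity was detected as fluorescence 2 hours after LiveBLAzer B/G FRET substrate addition.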

[3] = molecular target: Estrogen receptor beta (Homo sapiens) (UniProt Q92731); test: qHTS assay to identify small molecule antagonists of the estrogen receptor beta (ER-beta) signaling pathway (AID 1259378; active = well fitted inhibition curve with a large enough effect in the signal ratio in the repeat runs, not every such curve was filed as active; the % refers to the signal ratio; also: potency is read from the fitted curve at half-maximal effect)
Summary of the method: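 ER-beta-UAS-bla HEK293T cells in 2% charcoal-stripped FBS medium treated with compound plus 1nM final 17-beta-estradiol for 16 hr at 37C. Beta-lactamase reporter read by FRET substrate fluorescence after 2 hours at room temperature.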

[4] = qHTS assay to identify small molecule agonists of the androgen receptor (AR) signaling pathway in the presence of an antagonist - cell viability counter screen (AID 1259379); also: nearly all actives have a fitted effect of over 25% in size; also: potency is read from the fitted curve at half-maximal effect
Summary of the method: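 MDA-kb2 viability measured by CellTiter-Fluor fluorescence in the same wells as the luciferase signal; nilutamide 3.0uM final; 15-point compound titration; 16 hr at 37C.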

[5] = qHTS assay to identify small molecule agonists of the estrogen receptor beta (ER-beta) signaling pathway - cell viability counter screen (AID 1259380); also: nearly all actives have a fitted effect of over 30% in size; also: potency is read from the fitted curve at half-maximal effect
Summary of the method: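 Measured: luminescence from CellTiter-Glo after 30 min at room temperature, added to wells already read for the LiveBLAzer FRET reporter (2 hr substrate); ER-beta-UAS-bla HEK293T cells had 16 hr compound treatment at 37C, 5% CO2.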

[6] = qHTS assay to identify small molecule antagonists of the estrogen receptor beta (ER-beta) signaling pathway - cell viability counter screen (AID 1259382); also: nearly all actives have a fitted effect of over 55% in size; also: potency is read from the fitted curve at half-maximal effect
Summary of the method: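 Readout: luminescence, CellTiter-Glo, same wells as bla assay. System: ER-beta-UAS-bla GripTite HEK293T, 2% charcoal-stripped FBS. Exposure: compounds plus 1nM 17-beta-estradiol, 16 hr, 37C.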

[7] = molecular target: Estrogen receptor (Homo sapiens) (UniProt P03372); test: qHTS assay to identify small molecule agonists of the estrogen receptor alpha (ER-alpha) signaling pathway in the presence of an antagonist (AID 1259383; calls by dose curve; also: top concentration of the series differs between compounds; nearly all actives have a fitted effect of over 15% in size)
Chain of Estrogen receptor (Homo sapiens) (P03372 whole entry, looked up): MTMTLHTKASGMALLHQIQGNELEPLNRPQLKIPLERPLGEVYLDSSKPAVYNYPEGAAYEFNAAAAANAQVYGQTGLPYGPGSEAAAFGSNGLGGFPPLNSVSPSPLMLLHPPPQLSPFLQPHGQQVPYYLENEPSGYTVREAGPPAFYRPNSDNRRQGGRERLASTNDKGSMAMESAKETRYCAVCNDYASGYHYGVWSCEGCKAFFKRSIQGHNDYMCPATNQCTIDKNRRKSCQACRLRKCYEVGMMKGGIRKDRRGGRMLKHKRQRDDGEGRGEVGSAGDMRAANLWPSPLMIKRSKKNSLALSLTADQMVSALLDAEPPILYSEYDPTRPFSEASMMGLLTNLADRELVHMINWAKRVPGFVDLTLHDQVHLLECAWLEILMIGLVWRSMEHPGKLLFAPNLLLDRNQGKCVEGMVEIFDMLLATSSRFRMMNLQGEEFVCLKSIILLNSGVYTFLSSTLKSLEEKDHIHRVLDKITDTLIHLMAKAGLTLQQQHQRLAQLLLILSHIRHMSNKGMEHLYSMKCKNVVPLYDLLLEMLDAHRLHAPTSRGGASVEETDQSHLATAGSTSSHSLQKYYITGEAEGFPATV
Summary of the method: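 Quantitative HTS confirmation: compounds titrated at 15 concentrations onto estrogen-deprived VM7Luc4E2 cells carrying a four-ERE luciferase construct, with ICI-182,780 present at 10.0nM final. Signal is luminescence after 22hr exposure.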

[8] = qHTS assay to identify small molecule agonists or antagonists of the thyroid stimulating hormone receptor (TSHR) signaling pathway - wild type cell line counter screen (AID 1259384; calls by dose curve)
Summary of the method: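 Wild-type Hek293 cells, 800/well, 18 h at 37C, then compound with Ro20-1724 for 30 min RT. cAMP by HTRF (cAMP-d2/anti-cAMP cryptate), 1 h RT, fluorescence read. 15 concentrations, triplicates.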

[9] = molecular target: Thyrotropin receptor (Homo sapiens) (UniProt P16473); test: qHTS assay to identify small molecule antagonists of the thyroid stimulating hormone receptor (TSHR) signaling pathway (AID 1259385; calls by dose curve; also: nearly all actives have a fitted effect of over 20% in size)
Chain of Thyrotropin receptor (Homo sapiens) (P16473 whole entry, looked up): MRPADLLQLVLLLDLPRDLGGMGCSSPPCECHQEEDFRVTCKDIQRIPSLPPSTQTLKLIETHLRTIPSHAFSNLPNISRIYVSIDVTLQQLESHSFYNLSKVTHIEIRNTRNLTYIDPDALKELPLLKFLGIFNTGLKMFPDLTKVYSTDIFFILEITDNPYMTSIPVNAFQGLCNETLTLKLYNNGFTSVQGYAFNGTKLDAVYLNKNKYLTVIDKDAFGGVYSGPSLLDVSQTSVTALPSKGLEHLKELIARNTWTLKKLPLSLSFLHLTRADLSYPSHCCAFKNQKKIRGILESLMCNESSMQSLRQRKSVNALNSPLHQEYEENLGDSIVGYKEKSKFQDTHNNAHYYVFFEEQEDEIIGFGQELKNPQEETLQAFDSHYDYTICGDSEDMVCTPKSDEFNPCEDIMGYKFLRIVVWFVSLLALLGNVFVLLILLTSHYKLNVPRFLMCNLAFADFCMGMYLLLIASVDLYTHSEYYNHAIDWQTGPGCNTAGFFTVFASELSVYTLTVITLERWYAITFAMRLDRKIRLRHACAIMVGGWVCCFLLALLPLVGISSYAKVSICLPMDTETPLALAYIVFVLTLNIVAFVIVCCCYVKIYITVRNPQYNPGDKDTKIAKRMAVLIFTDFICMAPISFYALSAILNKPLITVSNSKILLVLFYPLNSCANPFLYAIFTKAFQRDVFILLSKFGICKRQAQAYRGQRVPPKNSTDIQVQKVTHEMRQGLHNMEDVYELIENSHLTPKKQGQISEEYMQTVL
Summary of the method: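 TSHR-HEK293 cells (800/well) plated 18 h, then compounds with Ro20-1724 and TSH at 1.5 ng/mL final, 30 min at room temperature. cAMP quantified by HTRF (cAMP-d2/anti-cAMP-cryptate, 1 h); 15 concentrations in triplicate.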

[10] = qHTS assay to identify small molecule agonists of the estrogen receptor alpha (ER-alpha) signaling pathway in the presence of an antagonist - cell viability counter screen (AID 1259386);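 also: cells exposed to compounds for 22 h at 37 °C before the viability read; nearly all actives have a fitted effect of over 30% in size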; also: potency is read from the fitted curve at half-maximal effect
Summary of the method: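 The test measures whether compounds kill ER-alpha reporter cells (VM7Luc4E2) under antagonist co-treatment (ICI-182,780, 10.0nM). Fluorescence from CellTiter-Fluor is read after a 22hr exposure.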

[11] = molecular target: Progesterone receptor (Homo sapiens) (UniProt P06401); test: qHTS assay to identify small molecule agonists of the progesterone receptor (PR) signaling pathway (AID 1346784; calls by dose curve; also: nearly all actives have a fitted effect of over 30% in size)
Chain of Progesterone receptor (Homo sapiens) (P06401 whole entry, looked up): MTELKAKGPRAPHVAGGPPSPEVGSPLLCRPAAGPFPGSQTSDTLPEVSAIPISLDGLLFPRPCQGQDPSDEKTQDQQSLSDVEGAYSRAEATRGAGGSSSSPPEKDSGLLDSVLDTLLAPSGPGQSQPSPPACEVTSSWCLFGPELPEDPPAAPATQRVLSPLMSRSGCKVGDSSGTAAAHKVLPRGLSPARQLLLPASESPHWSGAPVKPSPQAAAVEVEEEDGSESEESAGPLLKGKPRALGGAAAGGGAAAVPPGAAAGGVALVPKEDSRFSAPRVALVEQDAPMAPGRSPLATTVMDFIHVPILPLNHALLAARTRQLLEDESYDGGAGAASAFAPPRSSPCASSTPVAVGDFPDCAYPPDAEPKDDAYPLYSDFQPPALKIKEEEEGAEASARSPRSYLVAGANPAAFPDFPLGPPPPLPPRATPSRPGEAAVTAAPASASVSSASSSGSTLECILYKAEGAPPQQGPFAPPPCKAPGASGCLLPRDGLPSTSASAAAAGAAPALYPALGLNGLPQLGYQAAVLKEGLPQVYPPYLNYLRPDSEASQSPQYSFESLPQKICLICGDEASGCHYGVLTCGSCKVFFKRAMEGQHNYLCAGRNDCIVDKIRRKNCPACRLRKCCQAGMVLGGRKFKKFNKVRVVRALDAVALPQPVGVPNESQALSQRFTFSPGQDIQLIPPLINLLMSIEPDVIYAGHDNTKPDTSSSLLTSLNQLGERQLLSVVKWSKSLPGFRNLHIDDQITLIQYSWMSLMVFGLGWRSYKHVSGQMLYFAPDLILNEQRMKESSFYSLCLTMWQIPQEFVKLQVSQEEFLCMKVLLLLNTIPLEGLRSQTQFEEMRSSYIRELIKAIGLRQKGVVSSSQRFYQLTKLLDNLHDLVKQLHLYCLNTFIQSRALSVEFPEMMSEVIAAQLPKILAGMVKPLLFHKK
Summary of the method: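 Using charcoal-stripped serum (2%) to limit endogenous steroids, PR-UAS-bla HEK 293T cells received compounds for 16 hr at 37C after 6 hr plating; beta-lactamase FRET fluorescence was recorded following 2 hr substrate loading at room temperature.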

[12] = qHTS assay to identify small molecule antagonists of the progesterone receptor (PR) signaling pathway - cell viability counter screen (AID 1346798); also: nearly all actives have a fitted effect of over 50% in size; also: potency is read from the fitted curve at half-maximal effect
Summary of the method: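 ATP content as viability readout: CellTiter-Glo luminescence, 30 min room temperature, in PR-UAS-bla HEK293T cells after 16 hr compound/R5020 treatment at 37C and 5% CO2.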

[13] = qHTS assay to identify small molecule agonists of the progesterone receptor (PR) signaling pathway - cell viability counter screen (AID 1346799; calls by dose curve; also: nearly all actives have a fitted effect of over 45% in size; also: potency is read from the fitted curve at half-maximal effect)
Summary of the method: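 Cytotoxicity in PR-bla HEK293T cells: 16 h compound, 37C; CellTiter-Glo added post-FRET read; luminescence after 30 min RT.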

[14] = qHTS assay to identify small molecule agonists of the TGF-beta/Smad signaling pathway - cell viability counter screen (AID 1346829); also: nearly all actives have a fitted effect of over 45% in size; also: potency is read from the fitted curve at half-maximal effect
Summary of the method: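 SBE-bla HEK 293T cells plated overnight, compound exposure 5 hr at 37 C. Viability read in the same wells by CellTiter-Glo luminescence after 30 min at room temperature, following the beta-lactamase read.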

[15] = qHTS assay to identify small molecule agonists of the TGF-beta/Smad signaling pathway (AID 1346859; active = well fitted activation curve with a large enough effect in the signal ratio in the repeat runs, not every such curve was filed as active; the % refers to the signal ratio; also: series mostly up to about 77 µM)
Summary of the method: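 Stable Smad binding element-beta-lactamase HEK 293T cells; 5 hr compound exposure at 37 C under 5% CO2; 2 hr room-temperature substrate step; fluorescence excited at 405 nm, collected at 460 nm and 530 nm.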

[16] = molecular target: Thyrotropin-releasing hormone receptor (Homo sapiens) (UniProt P34981); test: qHTS assay to identify small molecule antagonists of the thyrotropin-releasing hormone receptor (TRHR) signaling pathway (AID 1346877; active = well fitted inhibition curve with a large enough effect in the repeat runs, not every such curve was filed as active; also: series mostly up to about 51 µM)
Chain of Thyrotropin-releasing hormone receptor (Homo sapiens) (P34981 whole entry, looked up): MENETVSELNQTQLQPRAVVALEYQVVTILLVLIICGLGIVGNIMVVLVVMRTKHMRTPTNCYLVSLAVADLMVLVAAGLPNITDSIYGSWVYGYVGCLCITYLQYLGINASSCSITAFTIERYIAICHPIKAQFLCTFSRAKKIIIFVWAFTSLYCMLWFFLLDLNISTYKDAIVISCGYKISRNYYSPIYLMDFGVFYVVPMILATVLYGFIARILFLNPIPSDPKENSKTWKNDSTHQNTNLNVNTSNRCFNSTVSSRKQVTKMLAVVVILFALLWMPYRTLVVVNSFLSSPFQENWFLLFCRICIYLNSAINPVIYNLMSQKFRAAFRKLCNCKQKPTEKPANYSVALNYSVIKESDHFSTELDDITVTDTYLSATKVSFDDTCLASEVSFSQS
Summary of the method: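 Overnight-plated (18 h, 37 °C) HEK293 cells expressing TRHR were dye-loaded 2 h, treated with compound, then stimulated with TRH at 1 nM final. Fluorescence intensity was captured every second for 3 min.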

[17] = molecular target: Thyrotropin-releasing hormone receptor (Homo sapiens) (UniProt P34981); test: qHTS assay to identify small molecule agonists of the thyrotropin-releasing hormone receptor (TRHR) signaling pathway (AID 1346891; calls by dose curve;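 also: HEK293 cells expressing TRHR with calcium dye readout; series mostly up to about 58 µM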)
Summary of the method: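 In 1536-format, 1500 TRHR-Hek293 cells per well grew 18 h, took up calcium dye for 2 h at 37 °C, received compound, and were read kinetically; 15-point titrations, triplicates.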

[18] = molecular target: Androgen receptor (Homo sapiens) (UniProt P10275); test: qHTS assay to identify small molecule agonists of the androgen receptor (AR) signaling pathway in the presence of an antagonist (AID 1259381; calls by dose curve; also: nearly all actives have a fitted effect of over 15% in size)
Chain of Androgen receptor (Homo sapiens) (P10275 whole entry, looked up): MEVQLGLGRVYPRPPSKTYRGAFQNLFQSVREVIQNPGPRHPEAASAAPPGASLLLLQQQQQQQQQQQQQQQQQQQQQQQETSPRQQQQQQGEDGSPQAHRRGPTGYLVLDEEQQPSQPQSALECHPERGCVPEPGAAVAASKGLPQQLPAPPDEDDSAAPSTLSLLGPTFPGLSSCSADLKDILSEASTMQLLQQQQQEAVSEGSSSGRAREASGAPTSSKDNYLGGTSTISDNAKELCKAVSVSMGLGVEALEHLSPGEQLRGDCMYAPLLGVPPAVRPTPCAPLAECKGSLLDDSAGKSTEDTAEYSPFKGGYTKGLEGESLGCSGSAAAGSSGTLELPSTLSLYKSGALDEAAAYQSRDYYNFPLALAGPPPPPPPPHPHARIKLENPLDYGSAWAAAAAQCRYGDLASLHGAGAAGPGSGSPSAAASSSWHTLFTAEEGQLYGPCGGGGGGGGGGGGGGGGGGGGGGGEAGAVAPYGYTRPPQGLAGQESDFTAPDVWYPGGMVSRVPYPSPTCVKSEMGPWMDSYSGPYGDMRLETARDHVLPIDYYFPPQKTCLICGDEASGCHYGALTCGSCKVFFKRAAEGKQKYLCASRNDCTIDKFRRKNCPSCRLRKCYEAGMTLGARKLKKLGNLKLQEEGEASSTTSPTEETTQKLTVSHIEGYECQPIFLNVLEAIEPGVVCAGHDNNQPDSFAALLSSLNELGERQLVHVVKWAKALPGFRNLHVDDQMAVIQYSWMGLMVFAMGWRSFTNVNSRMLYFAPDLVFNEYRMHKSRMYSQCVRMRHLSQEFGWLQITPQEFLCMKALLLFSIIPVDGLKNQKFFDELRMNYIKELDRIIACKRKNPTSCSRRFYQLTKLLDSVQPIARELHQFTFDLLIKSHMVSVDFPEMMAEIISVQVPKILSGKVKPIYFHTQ
Summary of the method: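 Luminescent ONE-Glo read, 30min at room temperature, follows 16hr compound exposure (15 concentrations) of MDA-kb2 cells at 37C, 0% CO2, with nilutamide added at 3.0uM final.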

[19] = molecular target: Progesterone receptor (Homo sapiens) (UniProt P06401); test: qHTS assay to identify small molecule antagonists of the progesterone receptor (PR) signaling pathway (AID 1346795; active = well fitted inhibition curve with a large enough effect in the signal ratio in the repeat runs, not every such curve was filed as active; the % refers to the signal ratio; also: potency is read from the fitted curve at half-maximal effect)
Summary of the method: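 Inhibition of R5020-induced (1 nM final) beta-lactamase reporter signal in PR-UAS-bla HEK293T cells was scored by FRET fluorescence after overnight (16 hr) compound treatment.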

[20] = qHTS assay to identify small molecule antagonists of the TGF-beta/Smad signaling pathway - cell viability counter screen (AID 1346824); also: nearly all actives have a fitted effect of over 50% in size; also: potency is read from the fitted curve at half-maximal effect
Summary of the method: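 SBE-bla HEK 293T cells, incubated overnight, then compound plus 0.25 ng/mL TGF-beta1 (stock added) for 5 hr at 37 C. Viability was read in the same wells by CellTiter-Glo luminescence after 30 min at room temperature.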

Measured: Potency

OC1CCC(C2CCCCC2)CC1 (stereo not given)
not listed: [18] | [19] | [20]
inactive: all other assays above

CCCCCCCCCCOC(=O)c1ccccc1C(=O)OCCCCCCCC
not listed: [11] | [13]
inactive: all other assays above

CC(C)OC(=O)C(O)(CC(=O)O)CC(=O)O
not listed: [11]
inactive: all other assays above

CC1(C)CC(O)CC(C)(C)N1
not listed: [11] | [14] | [18]
inactive: all other assays above

CCc1ccc(Br)cc1
not listed: [16] | [17] | [18] | [20]
inactive: all other assays above

O=C(/C=C/c1ccccc1)OC/C=C/c1ccccc1
inactive: all assays above

CCO[Si](OCC)(OCC)OCC
not listed: [11] | [16] | [17] | [18] | [19]
inactive: all other assays above

Cc1ccc(-c2ccccc2)cc1
not listed: [7] | [11] | [18]
inactive: all other assays above

Cc1ccc(N/N=c2\c(=O)cc/c(=N\Nc3ccc(S(=O)(=O)O)cc3)c2=O)c(C)c1
active: [4] 27.3 µM | [10] 34.4 µM
not listed: [18]
inactive: all other assays above

CC(=O)OCC=C(C)C
not listed: [12] | [13] | [16] | [17] | [20]
inactive: all other assays above

C1CCC(SSC2CCCCC2)CC1
not listed: [13] | [16] | [17] | [18]
inactive: all other assays above

O=[N+]([O-])c1ccc(F)c(Cl)c1
not listed: [7] | [10] | [11] | [13] | [18]
inactive: all other assays above

CCCCOC(=O)CC
not listed: [7] | [18]
inactive: all other assays above

CC(=O)CC(=O)Nc1ccc(S(=O)(=O)O)cc1
not listed: [8] | [18] | [20]
inactive: all other assays above

CN(C)c1ccc(C(=C2C=CC(=[N+](C)C)C=C2)c2ccc(N(C)C)cc2)cc1
inactive: [2] | [18] | [7] | [17]
active: [1] 1.53 µM and 864 nM and 3.35 µM | [3] 27.2 µM and 37.6 µM | [4] 4.31 µM and 13.7 µM and 3.35 µM | [5] 10.8 µM and 27.3 µM and 13.3 µM | [6] 21.6 µM and 27.3 µM and 13.3 µM | [10] 8.59 µM and 15.4 µM and 5.96 µM | [19] 19.3 µM | [12] 24.2 µM and 30.6 µM and 21.1 µM | [13] 27.2 µM and 21.1 µM | [20] 19.4 µM and 43.6 µM and 19 µM | [14] 19.4 µM and 49 µM and 23.9 µM

Nc1ccc(NCCO)c([N+](=O)[O-])c1
active: [4] 48.6 µM | [10] 30.6 µM
not listed: [7] | [8] | [9] | [18]
inactive: all other assays above

Cc1cc(C(C)(C)C)c(O)c(C)c1Cn1c(=O)n(Cc2c(C)cc(C(C)(C)C)c(O)c2C)c(=O)n(Cc2c(C)cc(C(C)(C)C)c(O)c2C)c1=O
not listed: [11] | [18] | [19] | [20]
inactive: all other assays above

O=C(O)c1cc(=O)c2ccccc2o1
not listed: [10] | [13] | [18]
inactive: all other assays above

CN(C)Cc1ccccc1O
not listed: [10]
inactive: all other assays above

COC(=O)c1ccccc1OC
not listed: [11] | [18]
inactive: all other assays above

O[C@@H]([C@H](O)[C@H](O)CBr)[C@H](O)CBr
not listed: [9] | [16] | [17] | [18]
inactive: all other assays above

CCCC(=O)OC(C)(C)Cc1ccccc1
not listed: [7] | [8] | [9] | [10] | [18] | [20]
inactive: all other assays above

CCCCCCCCCCCC(=O)OCC(C)OC(=O)CCCCC(=O)O (stereo not given)
not listed: [12] | [18]
inactive: all other assays above

CCCC(=O)OCCc1ccccc1
not listed: [7] | [10] | [13] | [14] | [18] | [19]
inactive: all other assays above

COc1cccc(OC)c1C(=O)O
not listed: [7] | [13] | [18]
inactive: all other assays above

Cc1c(C)c2c(c(C)c1O)CC[C@@](C)(CCC[C@H](C)CCC[C@H](C)CCCC(C)C)O2
not listed: [10] | [18] | [20]
inactive: all other assays above

CC(C)(C)C1CCC(=O)CC1
active: [1] 30.6 µM
not listed: [10] | [12] | [13] | [18]
inactive: all other assays above

Cc1cccc2cccnc12
not listed: [7] | [18]
inactive: all other assays above

CCC(CC)C(C)CCOC(C)=O (stereo not given)
not listed: [7] | [11] | [18]
inactive: all other assays above

CN(C)CCN1CCN(c2cccc(Cl)c2)C1=O
not listed: [10] | [13]
inactive: all other assays above
